An excerpt weighted towards active compounds, which were near 4.3% of everything screened.
DRD3 antagonist: D3 dopamine receptor (human) antagonism. P35462. D3R cells, DiscoveRx beta-arrestin luminescence, antagonist mode; stronger effect = lower value. max response, negative = inhibition, %. actives 2.5% (n = 360,000). AID 652054; in the data active means max response below about -50%; inconclusive means no clear call, values can overlap the other calls; further: on the % scale 0 is the no-effect control and ±100 the full control effect
Target sequence (P35462 whole entry, looked up): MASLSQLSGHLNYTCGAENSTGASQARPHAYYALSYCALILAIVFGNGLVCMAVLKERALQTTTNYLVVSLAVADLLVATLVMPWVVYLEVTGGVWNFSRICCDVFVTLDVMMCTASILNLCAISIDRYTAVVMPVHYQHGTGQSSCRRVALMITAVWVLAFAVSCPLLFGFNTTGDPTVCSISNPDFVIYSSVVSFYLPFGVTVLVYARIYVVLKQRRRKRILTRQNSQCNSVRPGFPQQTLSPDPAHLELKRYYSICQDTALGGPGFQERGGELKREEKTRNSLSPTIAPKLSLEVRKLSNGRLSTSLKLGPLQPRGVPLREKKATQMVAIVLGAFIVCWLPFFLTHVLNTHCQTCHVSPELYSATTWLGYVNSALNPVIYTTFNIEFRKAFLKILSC
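Cells plated overnight at 1500 cells/well, then exposed to library compounds with dopamine controls for 90 minutes at 37 degrees C. DiscoveRx reagent added for 30–60 minutes at room temperature; luminescence read, quantitative HTS format.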
D3 ag: agonists of human D3 dopamine receptor | P35462 | D3R DiscoveRx beta-arrestin cells, luminescence, 90 min | max activation, % | actives 0.58% (n = 410,000); in the data active means max activation above about 30%; further: 0% is about no effect
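Agonist-mode cell screen: cells plated at 1500/well and incubated overnight at 37 °C, then exposed to library compounds for 90 min at 37 °C. Detection reagent was added for 30–60 min at room temperature, and luminescence was read.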
GLP1R ag: activates the human GLP-1 receptor; actives 0.007% (n = 380,000); P43220; HEK293 GLP-1R CRE-luciferase, luminescence, 4-6 h; cells express a hypersensitive GLP-1R form; AID 624172; Potency, µM (titrated, usually from 45.6 µM), inactives show at the top dose activation, actives largely listed as activators; further: potency means the concentration at half of the fitted maximal effect; % of control where 0% means no effect
GLP-1R inv ag: acts as inverse agonist at human GLP-1 receptor. P43220. HEK293 GLP-1R CRE-luciferase, luminescence, 24 h; GLP-1R form is constitutively active. Potency, µM (highest dose often 38.3 µM), for the others: at the highest dose activity change, negative = inhibition, usual class: inhibitors. actives 1.6% (n = 410,000). AID 624417; further: potency means the concentration at half of the fitted maximal effect; on the % scale 0 is the no-effect control and ±100 the full control effect; nearly all actives have a fitted effect of over 55% in size
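Inverse agonism was detected as reduced cAMP-driven luciferase luminescence after 24 h compound treatment. The cells were HEK293 clones expressing constitutively active human GLP-1R with the reporter. Reporter-only and GPR119 cell lines served as counterscreen controls.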
Starred values were filed as active, the others as inactive; ? = inconclusive; . = no result shown; ! = a repeat was not active. Unless noted, the call rests on the fitted dose curve; in most records, active means well fitted curve in the direction sought with a large enough effect; inconclusive means small, poorly fitted or top-dose-only effect, or another doubt; inactive means no such curve, though single readings can be large; an effect the other way counts as inactive or inconclusive.

SMILES	DRD3 antagonist	D3 ag	GLP1R ag	GLP-1R inv ag
CCOC(=O)c1sc(NC(=O)Nc2ccccc2Cl)cc1C	6	-30	-15%	7.9µM*
CCC1NC(=O)C(NC(=O)c2ncccc2O)C(C)OC(=O)C(c2ccccc2)NC(=O)C2CC(=O)CCN2C(=O)C(Cc2ccccc2)N(C)C(=O)C2CCCN2C1=O (centres undefined)	.	.	0%	.
O=C(COC(=O)c1ccc(Cl)nc1)Nc1nnc(-c2ccccc2)o1	-6	-3	-6%	-1%
COc1ccc(C(=O)N2CCN(c3ccccc3OC)CC2)cc1	5	-1	9%	0%
CCCN(C(=O)c1cc2c(s1)-c1c(C)cccc1OC2)c1ccc(OCC)cc1	.	5	.	-2%
Cc1ccc2c(c1)-c1c(ssc1=S)C(C)(C)N2C(=O)c1ccco1	-62*	-26	11%	-1%
COc1ccc(OC)c(/C=C2\S/C(=N/NC(=O)c3ccc4ccccc4c3)NC2=O)c1	2	1	-9%	4%
O=c1cc2nc(-c3ccccc3F)nc(SCc3ccc(Br)cc3)n2[nH]1	.	7	.	-10%
CCOc1ccc(CNC(=O)c2sc3nc(C)cc(C)c3c2-n2cccc2)cc1	.	-6	.	-5%
O=C(NCc1ccc(Cl)cc1)C1CCCN(c2nc3ccccc3n3cccc23)C1 (centres undefined)	.	-9	.	17%
O=C(CSc1nnc(COc2ccc(Cl)cc2)o1)N1c2ccccc2CCc2ccccc21	-27	-3	-3%	3.5µM*
COc1ccc(S(=O)(=O)NCC(c2ccco2)N2CCc3ccccc32)cc1 (centres undefined)	-11	-2	-1%	6.3µM*
Nc1ncnc2c1ncn2[C@@H]1O[C@H](CNC(=O)[C@@H]2CCCN2S(=O)(=O)c2ccc(F)cc2)[C@@H](O)[C@H]1O	0	37*	-4%	14%
CCC(=O)N(Cc1cc2cc(C)c(C)cc2[nH]c1=O)C1CCCCC1	-14	-1	-3%	10µM*
Cc1ccccc1OCCn1c(=N)n(C(C)C)c2ccccc21	.	-15	.	-27%
Cc1ccc(CNC(=O)c2nn(C)c3c2CSc2ccc(C)cc2-3)cc1	.	4	.	?
O=C(Nc1nccs1)C1CC=CCC1C(=O)OCC(F)(F)C(F)F (centres undefined)	4	1	-3%	4%
O=C(Nc1c(-c2ccccc2)nc2ccccn12)c1ccc(Br)cc1	.	-4	0%	11µM*
Cc1nc(SCC(=O)c2ccc(Cl)cc2)c([N+](=O)[O-])[nH]1	-66*	0	1%	-2%
Cc1cc(C)n(/N=C/c2ccccc2O)c(=O)c1	3	7	2%	18%
CCCCCCSc1cccc(-c2nc3cc(C)ccn3c2NCc2ccccc2)c1	7	33*!	0%	5µM*
Cc1cccc(CNC(=O)C2CCN(S(=O)(=O)c3cccc4nonc34)CC2)c1	.	3	.	1%
CN(C)CCCN(C(=O)c1ccc2c(c1)CCCC2)c1nc2ccc(Cl)cc2s1	-88*	-10	-47%	5µM*
O=C(Cn1nc(CNc2ccc(Cl)cc2)[n+]2c1CCCCC2)c1ccccc1	12	-15	6%	-2%
CC(=O)C1=C(c2ccccc2)NC(=O)NC1c1ccccc1OCC(=O)Nc1ccccc1 (centres undefined)	-2	0	5%	?
SMILES	DRD3 antagonist	D3 ag	GLP1R ag	GLP-1R inv ag
CC(C)c1nc(SCC(=O)c2c[nH]c3ccccc23)n[nH]1	-61*	-41	3%	1%
CCc1ccc(-n2c(N3CCN(c4ccc(F)cc4)CC3)nc3ccccc3c2=O)cc1	.	6	.	11µM*
O=[N+]([O-])c1cc(Br)c(O)c(/C=N/Nc2nnnn2-c2cccc3ccccc23)c1	-85*	-53	-7%	1%
Cc1cccc(S(=O)(=O)Nc2cc(Cl)ccc2N2CCOCC2)c1	-26	-11	7%	10µM*
CCN(CCCNC(=O)c1nn(C)c2c1CS(=O)(=O)c1ccccc1-2)Cc1ccccc1	-56*	-22	-5%	-19%
CCCCNC(=S)N1CCN(C(c2ccccc2)c2ccccc2)CC1	-1	0	9%	8.9µM*
O=S(=O)(CCSc1nc2ccccc2o1)c1nc2ccccc2s1	-62*	-11	-15%	-4%
COC(=O)c1c(-c2ccc(Cl)cc2)noc1N1CCN(c2ccc(F)cc2)CC1	.	64*	.	8%
O=C(CSc1nnc(-c2ccc(Cl)cc2)n1Cc1ccco1)Nc1ccc2c(c1)OCCO2	8	17	7%	?
